Results filed as inconclusive are left out. Values without a mark were called inactive. Activity calls are given as the source filed them. Calls follow the shape of the dose curve; as a rule, active = well fitted cell-killing curve with a large enough effect; inconclusive = small, poorly fitted or top-dose-only effect, or effect the other way; inactive = no such curve, though single readings can be large or run the other way.
Experiment: Quantitative High-Throughput drug screen in 47 multiple myeloma cell lines against the NCATS MIPE library collection: KMS11_JCRBsus cell viability assay (AID 1919873); also: nearly all actives have a fitted effect of over 50% in size
Conditions: KMS11 myeloma viability, CellTiter-Glo ATP luminescence, 48 h; series mostly up to 45.8 µM; viability (% of control): at the top concentration
Summary of the method: (§1)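 500 cells/well per myeloma line exposed to pinned MIPE 4.0 compounds for 48 h at 37 °C, 5% CO2. Viability read as ATP by CellTiter-Glo luminescence, normalised to DMSO-only (100%) and media-only (0%) wells.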
Potency is read from the fitted curve at half-maximal effect.

SMILES	Potency	viability (% of control)
CC(C)(O)c1cc2nc(-c3cnc(N)nc3)nc(N3CCOCC3)c2s1	18.7 nM (active)	–
CN[C@H]1CCc2cc(OC)c(OC)c(OC)c2-c2ccc(OC)c(=O)cc21	1.3 nM (active)	–
O=C(C=Cc1c(C(=O)O)[nH]c2cc(Cl)cc(Cl)c12)Nc1ccccc1	–	126%
CN1CC[C@@H](c2c(O)cc(O)c3c(=O)cc(-c4ccccc4Cl)oc23)[C@@H](O)C1	66.2 nM (active)	–
Cc1[nH]c2ccccc2c1CCNCc1ccc(C=CC(=O)NO)cc1	66.2 nM (active)	–
CCNC(=O)Nc1ccc2ncc(Nc3ccc(C)cc3)nc2n1	18700 nM (active)	–
COc1cccc(Nc2c(C(N)=O)cnc3c(C)cc(S(=O)(=O)c4cccc(C(=O)N(C)C)c4)cc23)c1	–	75.9% [at 23.2 µM]
Cc1cc(Nc2cc(N3CCN(C)CC3)nc(C=Cc3ccccc3)n2)n[nH]1	1210 nM (active)	–
CC(C)[C@H](C(=O)Nc1ccc(C(=O)NO)cc1)c1ccccc1	469 nM (active)	–
Nc1ccn([C@@H]2O[C@H](CO)[C@H](O)C2(F)F)c(=O)n1	296 nM (active)	–
CCC1=C[C@@H]2CN(C1)Cc1c([nH]c3ccccc13)[C@@](C(=O)OC)(c1cc3c(cc1OC)N(C)[C@@H]1[C@@](O)(C(=O)OC)[C@H](OC(C)=O)[C@]4(CC)C=CCN5CC[C@]31[C@@H]54)C2	8.3 nM (active)	–
CCCCN1CCC(CNC(=O)c2c3n(c4ccccc24)CCCO3)CC1	13200 nM (active)	–
COC(=O)Nc1nc2ccc(C(=O)c3ccc(F)cc3)cc2[nH]1	296 nM (active)	–
O=C(CCCCCCC(=O)Nc1ccc([C@H]2O[C@@H](CSc3nc(-c4ccccc4)c(-c4ccccc4)o3)C[C@@H](c3ccc(CO)cc3)O2)cc1)NO	11800 nM (active)	–
Nc1ccc(S(=O)(=O)Nc2ncccn2)cc1	–	118%
CC(=O)Nc1sc2c(c1-c1nc3ccccc3s1)CNC2	13200 nM (active)	–
COc1cc2ncn(-c3cc(OCc4ccccc4C(F)(F)F)c(C(N)=O)s3)c2cc1OC	296 nM (active)	–
CC(O)C1C(=O)N2C(C(=O)O)=C(SC3CNC(C(=O)N(C)C)C3)C(C)C12 (stereo unspecified)	–	99.1%
COc1cc2c(Oc3ccc4[nH]c(C)cc4c3F)ncnc2cc1OCCCN1CCCC1	2960 nM (active)	–
COc1cc(-c2nn(C3CCC(N4CCN(C(C)=O)CC4)CC3)c3ncnc(N)c23)ccc1NC(=O)c1cc2ccccc2n1C (stereo unspecified)	4180 nM (active)	–
CCCCCN(CCC12CC3CC(CC(C3)C1)C2)C(=O)NCCCc1ccncc1	16600 nM (active)	–
Cc1cn2c(-c3cn[nH]c3)cnc2c(Nc2ccc(C(=O)N3CCNCC3)cc2F)n1	8330 nM (active)	–
COc1c(OCCCN2CCOCC2)ccc2c3n(c(=NC(=O)c4cnc(N)nc4)nc12)CCN3	32.3 nM (active)	–
Cc1c(Cn2c(C)nc3c(C(=O)O)cc(N4CCOCC4)cc32)cccc1C(F)(F)F	–	95.1%
Cc1c(NC(=O)OC[C@@H]2COCCN2)cn2ncnc(Nc3ccc4c(cnn4Cc4cccc(F)c4)c3)c12	26400 nM (active)	–
COc1ccc(CC2c3cc(OC)c(OC)cc3CC[N+]2(C)CCC(=O)OCCCCCOC(=O)CC[N+]2(C)CCc3cc(OC)c(OC)cc3C2Cc2ccc(OC)c(OC)c2)cc1OC (stereo unspecified)	–	114% [at 5.15 µM]
COc1cc(C(=O)NS(=O)(=O)c2ccccc2C)ccc1Cc1cn(C)c2ccc(NC(=O)OC3CCCC3)cc12	7430 nM (active)	–
COC(=O)Nc1ccc(-c2nc(N3CCOCC3)c3cnn(C4CCN(Cc5cccnc5)CC4)c3n2)cc1	29.6 nM (active)	–
COc1ccc2c(OCc3nnc4ccc(-c5ccccc5)nn34)ccnc2c1	–	111%
CCCn1c(=O)c2[nH]c(-c3cnn(Cc4cccc(C(F)(F)F)c4)c3)nc2n(CC)c1=O	–	104%

Experiment: Quantitative High-Throughput drug screen in 47 multiple myeloma cell lines against the NCATS MIPE library collection: KMS28BM_JCRB cell viability assay (AID 1919874); also: nearly all actives have a fitted effect of over 35% in size
Conditions: CellTiter-Glo ATP, 48 h; series mostly up to 45.8 µM; viability, % of control: at the top concentration
Summary of the method: as §1

SMILES	Potency	viability, % of control
CC(C)(O)c1cc2nc(-c3cnc(N)nc3)nc(N3CCOCC3)c2s1	66.2 nM (active)	–
CN[C@H]1CCc2cc(OC)c(OC)c(OC)c2-c2ccc(OC)c(=O)cc21	3.3 nM (active)	–
CN1CC[C@@H](c2c(O)cc(O)c3c(=O)cc(-c4ccccc4Cl)oc23)[C@@H](O)C1	93.5 nM (active)	–
COc1cccc(Nc2c(C(N)=O)cnc3c(C)cc(S(=O)(=O)c4cccc(C(=O)N(C)C)c4)cc23)c1	–	84.6% [at 23.2 µM]
Cc1cc(Nc2cc(N3CCN(C)CC3)nc(C=Cc3ccccc3)n2)n[nH]1	13600 nM (active)	–
CN(C)c1nc(Cc2ccc(NC(=O)c3ccc4ccccc4c3)cc2)nc(Cl)c1CC(=O)O	–	137%
CCC1=C[C@@H]2CN(C1)Cc1c([nH]c3ccccc13)[C@@](C(=O)OC)(c1cc3c(cc1OC)N(C)[C@@H]1[C@@](O)(C(=O)OC)[C@H](OC(C)=O)[C@]4(CC)C=CCN5CC[C@]31[C@@H]54)C2	4.7 nM (active)	–
COC(=O)Nc1nc2ccc(C(=O)c3ccc(F)cc3)cc2[nH]1	332 nM (active)	–
Nc1ccc(S(=O)(=O)Nc2ncccn2)cc1	–	106%
CC(=O)Nc1sc2c(c1-c1nc3ccccc3s1)CNC2	14800 nM (active)	–
COc1cc2ncn(-c3cc(OCc4ccccc4C(F)(F)F)c(C(N)=O)s3)c2cc1OC	526 nM (active)	–
COc1cc2c(Oc3ccc4[nH]c(C)cc4c3F)ncnc2cc1OCCCN1CCCC1	16600 nM (active)	–
COc1cc(-c2nn(C3CCC(N4CCN(C(C)=O)CC4)CC3)c3ncnc(N)c23)ccc1NC(=O)c1cc2ccccc2n1C (stereo unspecified)	3320 nM (active)	–
CCCCCN(CCC12CC3CC(CC(C3)C1)C2)C(=O)NCCCc1ccncc1	8330 nM (active)	–
Cc1cn2c(-c3cn[nH]c3)cnc2c(Nc2ccc(C(=O)N3CCNCC3)cc2F)n1	8330 nM (active)	–
Cc1c(Cn2c(C)nc3c(C(=O)O)cc(N4CCOCC4)cc32)cccc1C(F)(F)F	–	106%
COc1ccc(CC2c3cc(OC)c(OC)cc3CC[N+]2(C)CCC(=O)OCCCCCOC(=O)CC[N+]2(C)CCc3cc(OC)c(OC)cc3C2Cc2ccc(OC)c(OC)c2)cc1OC (stereo unspecified)	–	110% [at 5.15 µM]
CS(=O)(=O)c1ccc(-c2cnc(N)c(C(=O)Nc3ccccc3)n2)cc1	–	120%
COc1cc(C(=O)NS(=O)(=O)c2ccccc2C)ccc1Cc1cn(C)c2ccc(NC(=O)OC3CCCC3)cc12	16600 nM (active)	–
COC(=O)Nc1ccc(-c2nc(N3CCOCC3)c3cnn(C4CCN(Cc5cccnc5)CC4)c3n2)cc1	418 nM (active)	–
COc1ccc2c(OCc3nnc4ccc(-c5ccccc5)nn34)ccnc2c1	–	110%

From PubChem BioAssay (NCATS)
